This note sets out measurements from PubChem BioAssay (NCATS).

The structures appear in SMILES notation. Records with an inconclusive call do not appear. A call without a number means that no potency is given here. Activity calls are given as the source filed them. The call rests on the fitted dose curve; in most records, active means well fitted cell-killing curve with a large enough effect; inconclusive means small, poorly fitted or top-dose-only effect; inactive means flat fitted curve, though single readings scatter.
Potency means the concentration at half of the fitted maximal effect.

A short description of one test: qHTS of pediatric cancer cell lines to identify multiple opportunities for drug repurposing: Primary screen for BT-12 cells (AID 1347101). Further: nearly all actives have a fitted effect of over 25% in size. As to conditions: BT-12 viability, CellTiter-Glo luminescence, 48 h; series mostly up to 57.3 µM. The method, boiled down:
(§1)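 Cells (500-1,000/well) rested 5 h, then received compounds for 48 h; metabolically active cells were measured by CellTiter-Glo luminescence. Final concentrations spanned up to 46 µM (MIPE, 11-point) or 0.59 nM-46 µM (NPC, 8-point) in primary screens, 11-point in follow-ups.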
In the case of `CCCCCCCCCCCCCCC[C@H](O)[C@@H](N)CO`, the Potency entry was “inactive”.

As to `Cc1c(-c2ccccc2)oc2c(C(=O)OCCN3CCCCC3)cccc2c1=O`, the Potency entry was “inactive”.

On to `CCN1CCN(C(=O)N[C@@H](C(=O)N[C@@H]2C(=O)N3C(C(=O)O)=C(CSc4nnnn4C)CS[C@H]23)c2ccc(O)cc2)C(=O)C1=O`, for which the Potency entry is “inactive”.

For `COc1ccc(C(=O)c2ccccc2)c(O)c1`, the Potency entry is “inactive”.

`OCCOCCN1CCN(C2=Nc3ccccc3Sc3ccccc32)CC1`: the Potency result is “inactive”.

For the molecule `CCCCCCCCOc1ccc(C(=O)c2ccccc2)c(O)c1`, the Potency entry is “inactive”.

Turning to `O=C1C(CCS(=O)c2ccccc2)C(=O)N(c2ccccc2)N1c1ccccc1` (centres undefined), the Potency entry is “inactive”.

Regarding `CN1CCC[C@@H]1CCO[C@](C)(c1ccccc1)c1ccc(Cl)cc1`, the Potency is 27.6 µM (active).

Take `O=C1OC(CN2CCOCC2)CN1/N=C/c1ccc([N+](=O)[O-])o1` (centres undefined): the Potency result was “inactive”.

With `CCCCN=C(N)N=C(N)N`, the Potency entry is “inactive”.

In the case of `Cc1ncc(CO)c(C=O)c1O`, the Potency result was “inactive”.

For the molecule `COc1ccc2c(c1)c1c3n2CCN(C)C3=NCC1`, the Potency entry was “inactive”.

Consider `O=C(NC1CCN(CCc2c[nH]c3ccccc23)CC1)c1ccccc1`, for which the Potency entry is “inactive”.

Regarding `CCCCCCCCCCCCCCCC(=O)O`, the Potency result was “inactive”.

For the molecule `Cc1cc(CC(=O)O)c(C)n1-c1ccc(Cl)cc1`, the Potency entry is “inactive”.

Regarding `CC(=O)Nc1ncc([N+](=O)[O-])s1`, the Potency result is “inactive”.

As for `NS(=O)(=O)c1cc2c(cc1Cl)NC(CC1CCCC1)NS2(=O)=O` (centres undefined), the Potency result is “inactive”.

For the molecule `Cc1cccc(C)c1NC(=O)c1ccccc1C(=O)O`, the Potency result was “inactive”.

Take `CN1CCN(c2cc3c(cc2F)c(=O)c(C(=O)O)cn3-c2ccc(F)cc2)CC1`: the Potency entry was “inactive”.

As for `C/C=C/C=N/NC(=O)c1ccncc1`, the Potency entry was “inactive”.

`CC(C)CCCC(C)N` (centres undefined): the Potency result is “inactive”.

For the molecule `COC(=O)C(c1ccccc1Cl)N1CCc2sccc2C1` (centres undefined), the Potency result is “inactive”.

With `CCOc1ccccc1C(N)=O`, the Potency entry was “inactive”.

`CC(=O)OCC(=O)[C@H]1CC[C@H]2[C@@H]3CCC4=CC(=O)CC[C@]4(C)[C@H]3CC[C@]12C`: the Potency entry is “inactive”.

Regarding `CCN1/C(=C/C=C/c2sc3ccccc3[n+]2CC)Sc2ccccc21`, the Potency was 0.601 µM (active).

On to `CCC1NC(=O)c2cc(S(N)(=O)=O)c(Cl)cc2N1` (centres undefined), for which the Potency result is “inactive”.

With `CCCN(CCC)S(=O)(=O)c1ccc(C(=O)O)cc1`, the Potency entry is “inactive”.

`CCOc1cc(OCC)c(C(=O)CCC(=O)O)cc1OCC`: the Potency result was “inactive”.

With `O=C(O)Cc1csc(-c2ccc(Cl)cc2)n1`, the Potency result is “inactive”.

The next test can be described thus: qHTS of pediatric cancer cell lines to identify multiple opportunities for drug repurposing: Primary screen for Rh18 cells (AID 1347102). Further: nearly all actives have a fitted effect of over 65% in size. As to conditions: Rh18 rhabdomyosarcoma viability, CellTiter-Glo luminescence, 48 h; series mostly up to 46 µM. The method, boiled down: as §1
Background: Quantitative high-throughput screening tests each substance at several concentrations.
Take `CCCCCCCCCCCCCCC[C@H](O)[C@@H](N)CO`: the Potency result was “inactive”.

Consider `Cc1c(-c2ccccc2)oc2c(C(=O)OCCN3CCCCC3)cccc2c1=O`, for which the Potency entry is “inactive”.

In the case of `CCN1CCN(C(=O)N[C@@H](C(=O)N[C@@H]2C(=O)N3C(C(=O)O)=C(CSc4nnnn4C)CS[C@H]23)c2ccc(O)cc2)C(=O)C1=O`, the Potency result is “inactive”.

In the case of `COc1ccc(C(=O)c2ccccc2)c(O)c1`, the Potency entry is “inactive”.

For the molecule `CC(C)[N+](C)(C)CC(O)COc1cccc2ccccc12` (centres undefined), the Potency result was “inactive”.

`OCCOCCN1CCN(C2=Nc3ccccc3Sc3ccccc32)CC1`: the Potency entry is “inactive”.

Take `CCCCCCCCOc1ccc(C(=O)c2ccccc2)c(O)c1`: the Potency entry is “inactive”.

Take `O=C1C(CCS(=O)c2ccccc2)C(=O)N(c2ccccc2)N1c1ccccc1` (centres undefined): the Potency result is “inactive”.

For the molecule `O=C1OC(CN2CCOCC2)CN1/N=C/c1ccc([N+](=O)[O-])o1` (centres undefined), the Potency result is “inactive”.

In the case of `CCCCN=C(N)N=C(N)N`, the Potency result is “inactive”.

Turning to `CC1CCc2c(N3CCC(O)CC3)c(F)cc3c(=O)c(C(=O)O)cn1c23` (centres undefined), the Potency entry was “inactive”.

Take `Cc1ncc(CO)c(C=O)c1O`: the Potency result is “inactive”.

Consider `COc1ccc2c(c1)c1c3n2CCN(C)C3=NCC1`, for which the Potency entry is “inactive”.

As for `O=C(Nc1cccc(C2=NCCN2)c1)Nc1cccc(C2=NCCN2)c1`, the Potency result is “inactive”.

`O=C(NC1CCN(CCc2c[nH]c3ccccc23)CC1)c1ccccc1`: the Potency result was “inactive”.

With `CCCCCCCCCCCCCCCC(=O)O`, the Potency result was “inactive”.

Take `CC(C)n1c(/C=C/[C@@H](O)C[C@@H](O)CC(=O)O)c(-c2ccc(F)cc2)c2ccccc21`: the Potency was 7.5 µM (active).

On to `Cc1cc(CC(=O)O)c(C)n1-c1ccc(Cl)cc1`, for which the Potency result is “inactive”.

Consider `CC(=O)Nc1ncc([N+](=O)[O-])s1`, for which the Potency entry is “inactive”.

As to `NS(=O)(=O)c1cc2c(cc1Cl)NC(CC1CCCC1)NS2(=O)=O` (centres undefined), the Potency entry was “inactive”.

With `Cc1cccc(C)c1NC(=O)c1ccccc1C(=O)O`, the Potency entry is “inactive”.

Turning to `CN1CCN(c2cc3c(cc2F)c(=O)c(C(=O)O)cn3-c2ccc(F)cc2)CC1`, the Potency entry is “inactive”.

With `C/C=C/C=N/NC(=O)c1ccncc1`, the Potency result is “inactive”.

Turning to `CC(C)CCCC(C)N` (centres undefined), the Potency entry was “inactive”.

`COC(=O)C(c1ccccc1Cl)N1CCc2sccc2C1` (centres undefined): the Potency entry is “inactive”.

In the case of `CCOc1ccccc1C(N)=O`, the Potency result was “inactive”.

In the case of `C[N+]1(CC2COC(c3ccccc3)(C3CCCCC3)O2)CCCCC1` (centres undefined), the Potency result is “inactive”.

Take `CC(=O)OCC(=O)[C@H]1CC[C@H]2[C@@H]3CCC4=CC(=O)CC[C@]4(C)[C@H]3CC[C@]12C`: the Potency result is “inactive”.

In the case of `CCN1/C(=C/C=C/c2sc3ccccc3[n+]2CC)Sc2ccccc21`, the Potency is 1.03 µM (active).

For the molecule `CCC1NC(=O)c2cc(S(N)(=O)=O)c(Cl)cc2N1` (centres undefined), the Potency result was “inactive”.

Consider `CN(CCCN1c2ccccc2CCc2ccccc21)CC(=O)c1ccc(Cl)cc1`, for which the Potency entry is “inactive”.

In the case of `CC(=O)O[C@]1(C(C)=O)CC[C@H]2[C@@H]3C=C(Cl)C4=CC(=O)CC[C@]4(C)[C@H]3CC[C@@]21C`, the Potency result is “inactive”.

`CCCN(CCC)S(=O)(=O)c1ccc(C(=O)O)cc1`: the Potency result was “inactive”.

Turning to `CCOc1cc(OCC)c(C(=O)CCC(=O)O)cc1OCC`, the Potency entry is “inactive”.

On to `O=C(O)Cc1csc(-c2ccc(Cl)cc2)n1`, for which the Potency entry was “inactive”.
